Bioassay records as filed in PubChem BioAssay.
This is a sample that favours compounds with a hit; in the whole collection about 3.9% have one here.
ATXN2 expr inh = Primary qHTS for Inhibitors of ATXN expression | Potency, µM (doses to about 57 µM), for inactives: top-dose activity change, negative = inhibition, hits mostly inhibitors | AID 1745845, 2022 | hit rate 0.72% among 360,000 | HEK-293 ATXN2-luciferase reporter, luminescence, 24 h; also: % is scaled to controls: 0 for no effect and ±100 for the full control effect; nearly all actives have a fitted effect of over 55% in size
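qHTS (up to 57 uM final) was run with 24 h compound exposure of reporter cells at 37 °C. Each well was multiplexed: SteadyGlo luminescence measured ATXN2-luciferase expression after a fluorogenic Gly-Phe-AFC viability readout (25 uM final).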
TGFb SMAD3 inh = qHTS for Inhibitors of TGF-b. hit rate 1.2% among 410,000. Potency, µM (series often up to 46.1 µM), for the others: at the highest dose activity, negative = inhibition, usual class: inhibitors. AID 588855, 2011. HepG2 CAGA-GFP TGF-b/SMAD3 reporter, GFP fluorescence, 18 h; TGF-beta stimulated, 500 pg/mL final; also: % is scaled to controls: 0 for no effect and ±100 for the full control effect; nearly all actives have a fitted effect of over 65% in size
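HEPG2 CAGA-GFP cells (1000/well, DMEM with 1% FBS) were pre-incubated 2 h at 37 degrees C, given compound by pin tool, then stimulated with TGF-beta at 500 pg/mL final for 18 h before per-cell GFP fluorescence imaging.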
HT1080NT lethal = qHTS for induction of synthetic lethality in tumor cells producing 2HG: qHTS for the HT-1080-NT fibrosarcoma cell line; Potency, µM (series often up to 46.1 µM), for the others: at the highest dose activity, negative = less viability, hits mostly cytotoxic; AID 686970, 2013; HT-1080-NT fibrosarcoma viability, CellTiter-Glo ATP luminescence, 48 h; hit rate 1.6% among 360,000;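 also: NT is the 2HG producing partner of a matched IDH1 knockdown line; 0% = DMSO-treated cells and -100% = media-only wells without cells; nearly all actives have a fitted effect of over 55% in size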
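Toxicity toward the 2HG-producing NT line was scored as %Activity, normalised to DMSO and no-cell wells, from CellTiter-Glo luminescence after 48 hours' treatment.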
HepG2 tox = qHTS for Inhibitors of TGF-b: Cytotox Counterscreen. Potency, µM (titrated, usually from 46.1 µM), for inactives: top-dose activity change, negative = cytotoxicity, actives largely listed as cytotoxic. HepG2 CAGA-GFP viability, ATP luminescence, 18 h. hit rate 0.76% among 410,000. AID 588856, 2011
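CellTiter-Glo luminescence gave cytotoxicity after 18 hours at 37 degrees C. The cells were HepG2 CAGA-GFP in 1% FBS DMEM, stimulated with 500 pg/mL TGF-beta after compound addition. %Activity was normalised to no-cell wells (complete cell-killing) and DMSO (no toxicity), and curves were fitted and classified.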
ATXN viability = Viability Counterscreen for Primary qHTS for Inhibitors of ATXN expression; S2 cells (HEK-293 line with an ATXN2-luciferase reporter) viability, CellTiter-Fluor protease fluorescence, 24 h; hit rate 0.49% among 400,000; Potency, µM (doses to about 56.7 µM), actives largely listed as cytotoxic; AID 651635, 2014; also: nearly all actives have a fitted effect of over 40% in size
HT1080 IDH1KD tx = qHTS for induction of synthetic lethality in tumor cells producing 2HG: qHTS for the HT-1080-IDH1KD cell line. HT-1080 IDH1 knockdown viability, ATP luminescence, 48 h. hit rate 2% among 360,000. Potency, µM (highest dose often 46.1 µM), for the others: top-dose activity, negative = toxicity, usual class: cytotoxic;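 also: 0% = DMSO wells and -100% = cell-free medium wells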
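HT-1080-IDH1KD cells (IDH1 knocked down), 750/well in RPMI with 5% FBS, treated with compound 48 h at 37 degrees C. Viability by CellTiter-Glo luminescence, normalised to DMSO and no-cell wells; concentration-response curves classed.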
* marks the source's active call; other numbers are inactive results; [ ] = remark or other dose. Calls follow the shape of the dose curve; as a rule, active = well fitted curve in the direction sought with a large enough effect; inconclusive = small, poorly fitted or top-dose-only effect, or another doubt; inactive = no such curve, though single readings can be large; an effect the other way counts as inactive or inconclusive. Potency is read from the fitted curve at half-maximal effect.

Screening c1ccc(Nc2nc(Nc3ccccc3)nc(N3CCNCC3)n2)cc1 returned ATXN2 expr inh inconclusive, TGFb SMAD3 inh inconclusive, HT1080NT lethal 23µM*, HepG2 tox -50%, ATXN viability inactive and HT1080 IDH1KD tx inconclusive.
`O=C(Nc1cccc(Cl)c1)Nc1nnc(CSCCOc2ccc(Cl)cc2)s1` gave ATXN2 expr inh inconclusive, TGFb SMAD3 inh inconclusive, HT1080NT lethal 16µM*, HepG2 tox -12%, ATXN viability inactive and HT1080 IDH1KD tx 18µM*.
For Cc1cccc(C)c1NC(=O)Cn1nnc(S(=O)(=O)c2ccccc2)c1N the results were HepG2 tox -2%.
Screening CCOC(=O)c1c(CSc2ccsc2)n(C)c2cc(Br)c(O)c(CN(C)C)c12 returned TGFb SMAD3 inh inconclusive, HT1080NT lethal -7%, HepG2 tox 10µM*, ATXN viability inactive and HT1080 IDH1KD tx -18%.
`Cc1nnsc1C(=O)NC1CCCc2c1cnn2-c1ccc(F)cc1F` (stereo not given) gave ATXN2 expr inh -16%, TGFb SMAD3 inh -11%, HT1080NT lethal 7.3µM*, HepG2 tox -23%, ATXN viability inactive and HT1080 IDH1KD tx -15%.
`COc1ccc(C=C(C(=O)c2ccccc2)c2ccccc2)cc1` gave ATXN2 expr inh 4%, TGFb SMAD3 inh -3%, HT1080NT lethal -31%, HepG2 tox -7%, ATXN viability inactive and HT1080 IDH1KD tx -1%.
Cc1ccc(NC2=C(Cl)C(=O)c3ccccc3C2=O)cc1 was read as ATXN2 expr inh inconclusive, TGFb SMAD3 inh inconclusive, HT1080NT lethal 3%, HepG2 tox -6% and HT1080 IDH1KD tx -6%.
Cc1ccccc1NNC(=O)C(=O)NNc1ccccc1C was read as TGFb SMAD3 inh -29%, HT1080NT lethal -7%, HepG2 tox -21%, ATXN viability inactive and HT1080 IDH1KD tx 18µM*.
Screening COC(=O)c1cc(=O)n(Cc2ccc3c(c2)OCO3)c(=Nc2ccc(F)cc2)s1 returned ATXN2 expr inh -30%, TGFb SMAD3 inh 0%, HT1080NT lethal 2%, HepG2 tox -26%, ATXN viability inactive and HT1080 IDH1KD tx 2%.
`CN1CCC(=O)N(C(CSc2ccc(Br)cc2)c2ccccc2)CC1` (stereo not given) gave TGFb SMAD3 inh -6% and HepG2 tox -25%.
`CC(NC(=O)CSc1n[nH]c(-c2ccccc2Cl)n1)c1nc2ccccc2n1C` (stereo not given) gave TGFb SMAD3 inh -29% and HepG2 tox -20%.
For CCOc1ccc(NC(=O)c2ccccn2)cc1 the results were ATXN2 expr inh 10µM*, TGFb SMAD3 inh inconclusive, HT1080NT lethal inconclusive, HepG2 tox -68%, ATXN viability inactive and HT1080 IDH1KD tx inconclusive.
`COc1cccc(-c2cc3c(c(OC)c2)OCCN(Cc2cccn2-c2ccccn2)C3)c1` gave ATXN viability inactive.
For COc1cc2nc(C3CCC3)n(NC(=O)COc3ccccc3)c(=O)c2cc1OC the results were ATXN2 expr inh -10%, TGFb SMAD3 inh -5%, HT1080NT lethal 7.1µM*, HepG2 tox -1%, ATXN viability inactive and HT1080 IDH1KD tx 1%.
Screening COc1ccc(N(Cc2ccccc2)C(=O)c2nc(SC)ncc2Cl)cc1 returned ATXN2 expr inh inconclusive, TGFb SMAD3 inh 13µM*, HepG2 tox -30% and ATXN viability inactive.
For CCOc1ncc(F)c(=O)[nH]1 the results were ATXN2 expr inh -4% and ATXN viability inactive.
`COc1ccc(NC(=O)CN2CCc3ccccc3C2)cc1S(=O)(=O)N1CCOCC1` gave ATXN2 expr inh 14%, TGFb SMAD3 inh 10%, HT1080NT lethal -13%, HepG2 tox 8%, ATXN viability inactive and HT1080 IDH1KD tx -8%.
For O=C(NNc1ccc(Cl)cc1)c1cccs1 the results were ATXN2 expr inh inconclusive, TGFb SMAD3 inh -2%, HT1080NT lethal 4.6µM*, HepG2 tox -18%, ATXN viability inactive and HT1080 IDH1KD tx 6.5µM*.
CCOc1cc(C(=O)Nc2cnccn2)cc(OCC)c1OCC was read as ATXN2 expr inh -12%, TGFb SMAD3 inh 1%, HT1080NT lethal inconclusive, HepG2 tox -22%, ATXN viability inconclusive and HT1080 IDH1KD tx 10µM*.
`CC1=C(C(=O)Nc2ccccc2)C(c2cccn2C)n2ncnc2N1` (stereo not given) gave ATXN2 expr inh 9%, TGFb SMAD3 inh -8%, HepG2 tox 0% and ATXN viability inactive.
`Cc1nn(CC(=O)Nc2ccc3c(c2)nc(CCN2CCCCC2)n3C)c(=O)c2ccccc12` gave ATXN2 expr inh -2%, TGFb SMAD3 inh -19%, HT1080NT lethal inconclusive, HepG2 tox 7%, ATXN viability inactive and HT1080 IDH1KD tx 2.8µM*.
O=C1CCSC2(C(=O)N(Cc3ccc(F)cc3)c3ccccc32)N1c1ccc(Cl)cc1 (stereo not given) was read as TGFb SMAD3 inh inconclusive and HepG2 tox -58%.
COc1ccc(OC)c(C(=O)N(Cc2cc3cccc(C)c3nc2N2CCC(O)CC2)C2CC2)c1 was read as ATXN viability inactive.
CC1(C)Cc2c(sc(NC(=O)c3ccc4ncsc4c3)c2C(N)=O)C(C)(C)N1 was read as TGFb SMAD3 inh inconclusive, HT1080NT lethal 23µM*, HepG2 tox -37%, ATXN viability inactive and HT1080 IDH1KD tx 23µM*.
For CCN(c1ccccc1)S(=O)(=O)c1ccc(OC)c(NC(=O)Cn2cnc3c2c(=O)n(C)c(=O)n3C)c1 the results were ATXN2 expr inh 27%, TGFb SMAD3 inh 2.8µM*, HT1080NT lethal 2%, HepG2 tox 21%, ATXN viability inactive and HT1080 IDH1KD tx 0%.
`CCOc1ccc(S(=O)(=O)Nc2cccc(OC)c2)cc1` gave ATXN2 expr inh -12%, TGFb SMAD3 inh 1%, HT1080NT lethal inconclusive, HepG2 tox -15%, ATXN viability inactive and HT1080 IDH1KD tx 10µM*.
For CCCCCCSc1cc(-c2nc3ccc(C)cn3c2NCc2ccccc2)ccc1OC the results were ATXN2 expr inh -19%, TGFb SMAD3 inh inconclusive, HT1080NT lethal inconclusive, HepG2 tox -16%, ATXN viability 20µM* and HT1080 IDH1KD tx inconclusive.
